Measurements as given in PubChem BioAssay AID2515 (National Center for Advancing Translational Sciences (NCATS), 2010).
Inconclusive results are not listed. A call without a number means that no potency is given here. Activity calls are given as the source filed them. The call rests on the fitted dose curve; in most records, active means well fitted inhibition curve with a large enough effect; inconclusive means small, poorly fitted or top-dose-only effect; inactive means flat fitted curve, though single readings scatter.

What follows are compounds tested against Luciferin 4-monooxygenase (Photinus pyralis) (UniProt P08659) (assay: Counterscreen Assay for Enhancers of SMN2 Splice Variant Expression: Interaction with Luciferase Reporter for Probe SAR). Settings: purified firefly luciferase, luminescence inhibition; series mostly up to 51 µM.
Excerpt: NIH Chemical Genomics Center [NCGC] NIH Molecular Libraries Probe Production centers Network [MLPCN] MLPCN Grant: R03 MH084179-01 Assay Submitter (PI): Elliot Androphy NCGC Assay Overview: Spinal muscular atrophy (SMA) is caused by insufficient levels of the survival motor neuron protein SMN. The SMN locus on chromosome 5q13 contains two inverted copies of SMN called SMN1 and SMN2 which are 99% identical at the amino acid level. SMN1 is a fully functional protein and SMN2 skips exon 7 90% of the time. Skipping of exon 7 produces non-functional protein product. 10% of the SMN2 protein includes exon 7 and is fully functional. In the SMA disease state, mutations in the SMN1 locus are the cause of the disease state. Because only 10% of SMN2 is of the fully functional form, it is not sufficient to overcome the deficiency produced by the loss of the SMN1 product. A therapy that either increases the amount of SMN2 product made increases the inclusion of exon 7 has been proposed for the treatment of SMA. We have designed an assay to identify small molecules that can increase the amount of functional SMN2 product by appending a luciferase reporter gene after the native SMN2 gene, such that inclusion of exon 7 in the expressed product places the luciferase sequence in frame, thus generating functional luciferase enzyme. One potential source of false positives in the primary screening assay is stabilization of the reporter luciferase via direct binding. This assay attempts to identify such compounds by screening directly for luciferase activity in the absence of the cellular system.
NCGC Assay Protocol Summary: The primary screen utilizes a luciferase reporter gene assay, combining the promoter and splicing based cassettes in tandem with the major portion of the native SMN1 cDNA, and then transfected into HEK293 cells. Compounds that modulate luciferase signal presumably modulate expression of […]. In this assay, we utilize purified firefly luciferase in lieu of a cellular reporter to identify compounds interacting directly with luciferase in the primary screen. Sequence, Parameter, Value, Description (1) Reagent, 2.5 uL, Enzyme in buffer (note A) (2) Compound, 23 nL, From stock solutions (3) Time, 5 minutes, Room temp (4) Reagent#2.5 ul, Luciferase detection reagent (note B) (5) Detector, 1 sec integrate, Luminescent read on Viewlux (note C) Sigma enzyme (1 mg) considered to be MW 61,000 diluted in 357 ul assay buffer to 50 uM stock. A - Enzyme and buffer consists of 50 mM Tris-acetate pH 7.6, 10 mM Mg acetate 0.05% BSA, 0.01% Tween and 5 nM firefly luciferase B - Detection reagent = britelite plus diluted 1:10 in PBS C - Viewlux settings were 1 second integration medium sensitivity Keywords: Spinal muscular atrophy, SMA, SMN2, high throughput screening, MLSMR, MLPCN, NIH Roadmap, qHTS and NCGC

Luciferin 4-monooxygenase (Photinus pyralis), sequence (P08659 whole entry, looked up, canonical isoform): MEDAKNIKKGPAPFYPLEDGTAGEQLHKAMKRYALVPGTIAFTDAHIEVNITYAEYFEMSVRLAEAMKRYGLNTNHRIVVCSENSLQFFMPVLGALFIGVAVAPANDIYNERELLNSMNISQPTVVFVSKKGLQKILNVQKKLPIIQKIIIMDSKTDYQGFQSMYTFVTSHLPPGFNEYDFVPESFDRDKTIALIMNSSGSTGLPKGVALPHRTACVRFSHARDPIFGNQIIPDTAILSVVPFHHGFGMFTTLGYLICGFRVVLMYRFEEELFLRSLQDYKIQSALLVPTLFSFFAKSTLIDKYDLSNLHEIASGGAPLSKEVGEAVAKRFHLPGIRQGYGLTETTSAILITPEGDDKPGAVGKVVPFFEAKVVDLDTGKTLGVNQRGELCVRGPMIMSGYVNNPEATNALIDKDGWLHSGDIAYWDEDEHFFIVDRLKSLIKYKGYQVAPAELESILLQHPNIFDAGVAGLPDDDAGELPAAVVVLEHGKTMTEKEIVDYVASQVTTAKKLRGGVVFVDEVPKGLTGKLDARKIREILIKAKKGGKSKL

Row | Structure (SMILES) | Potency
1 | Cc1ccc(-c2csc(N3CCC(C(N)=O)CC3)n2)cc1 | 12.7 µM (active)
2 | NC(=O)C1CCN(c2nc(-c3ccccc3N)cs2)CC1 | inactive
3 | CN(C)c1ccccc1-c1csc(N2CCC(C(N)=O)CC2)n1 | inactive
4 | NC(=O)C1CCN(c2nc(-c3cc4ccccc4o3)cs2)CC1 | 31.8 µM (active)
5 | NC(=O)C1CCN(c2nc(-c3ccccc3F)cs2)CC1 | 35.7 µM (active)
6 | CN(C)C(=O)c1cccc(-c2csc(N3CCC(C(N)=O)CC3)n2)c1 | inactive
7 | CS(=O)(=O)c1ccccc1-c1csc(N2CCC(C(N)=O)CC2)n1 | inactive
8 | NC(=O)C1CCN(c2nc(-c3cccnc3)cs2)CC1 | inactive
9 | NC(=O)C1CCN(c2nc(-c3cccc(N)c3)cs2)CC1 | inactive
10 | Cn1ccc2cc(-c3csc(N4CCC(C(N)=O)CC4)n3)ccc21 | 10.1 µM (active)
11 | NC(=O)C1CCN(c2nc(-c3ccc(F)cc3)cs2)CC1 | 28.4 µM (active)
12 | NC(=O)C1CCN(c2nc(-c3ccccc3C(F)(F)F)cs2)CC1 | inactive
13 | CN(C)c1cccc(-c2csc(N3CCC(C(N)=O)CC3)n2)c1 | 12.7 µM (active)
14 | CS(=O)(=O)c1cccc(-c2csc(N3CCC(C(N)=O)CC3)n2)c1 | inactive
15 | NC(=O)C1CCN(c2nc(-c3ccc(Br)cc3)cs2)CC1 | 40.1 µM (active)
16 | NC(=O)C1CCN(c2nc(-c3ccc4c(c3)OCCO4)cs2)CC1 | 4.5 µM (active)
17 | NC(=O)C1CCN(c2nc(-c3ccc4ccccc4c3)cs2)CC1 | 31.8 µM (active)
18 | Cc1noc(C)c1-c1csc(N2CCC(C(N)=O)CC2)n1 | inactive
